The text below walks through data of PubChem BioAssay.

This assay in a line: small-molecule microarray binders of probe aEGFR, primary screen, biochemical, biotinylated probe, 635/667 nm fluorescence (AID 1097).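 Further: probe is a biotinylated anti-EGFR antibody binding compounds printed on slides; score combines fluorescence near 667 nm and signal to noise of each spot.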 Conditions: higher = more signal.
`C=CCC(OC(C)=O)[C@@H]1[C@@H](N(Cc2cccc3ccccc23)C(=O)c2ccc(-c3ccccc3)cc2)c2cc(OCCCO)ccc2N1C(=O)Cc1ccc2ccccc2c1` (some centres undefined) came in with a composite z-score of -0.112.

Consider `O=C(NC1CC1)[C@@H]1c2ccccc2C(=O)N(Cc2ccc(OC(F)(F)F)cc2)[C@H]1c1ccc(CO)cc1`, for which the composite z-score is -0.0679.

With `O=C(NC1CC1)[C@@H]1c2ccccc2C(=O)N(CC23CC4CC(CC(C4)C2)C3)[C@H]1c1ccc(CO)cc1`, the composite z-score is 0.0201.

In the case of `CC(=O)NCCCC[C@@H]1NC(=O)[C@H]2C[C@@H](C(=O)NCCCCCCNC(=O)CS)[C@@H](c3cccc(OCCO)c3)N2C1=O`, the composite z-score is -0.123.

Compound `O=C1O[C@@H](c2ccccc2)[C@@H](c2ccccc2)N2[C@@H](c3ccc(OCCO)cc3)[C@]3(C(=O)Nc4ccc(C#CC5(O)CCCCCC5)cc43)[C@@H](C(=O)O)[C@H]12` gave a composite z-score of -0.0828.

The compound `COC(=O)[C@@]1(Cc2ccccc2)[C@H]2c3cc(C(=O)N(C)C)n(Cc4ccc(C(F)(F)F)nc4)c3C[C@H]2CN1C(=O)c1ccccc1` returned a composite z-score of 0.228.

`CN1C(=O)C2C(C1=O)C1C=C(c3ccc(CO)cc3)C2C(C2CC2)N1C` (centres undefined) registered a composite z-score of -0.229.

For `O=C1C=C(c2ccccc2)C(=O)C2=C1CC([C@H]1Oc3ccccc3S(=O)(=O)N3CCC[C@@H]13)=CC2`, the composite z-score is -0.135.

As for `C=C(COC)C(=O)CC[C@@H](OC(C)=O)c1ccccc1OCCO`, the composite z-score was -0.0382.

The compound `COCCOC(=O)N1C(=O)[C@@]2(c3cc(C#CCCO)ccc31)[C@H](c1ccccc1OCCO)N1[C@H](c3ccccc3)[C@H](c3ccccc3)OC(=O)[C@H]1[C@@H]2C(N)=O` displayed a composite z-score of 0.0111.

In turn, `CCCCCCc1nc(Cc2cc(OC)c(OC)c(OC)c2)cc2c1[Si](C(C)C)(C(C)C)O[C@H]2c1ccccc1` came in with a composite z-score of -0.0975.

For `COC(=O)[C@]1(CCC(=O)OC(C)(C)C)N=C(c2ccc(OCCCO)cc2)O[C@@H]1c1ccccc1N=[N+]=[N-]`, the composite z-score was -0.127.

On to `C[C@@H]1ON(c2ccc(I)cc2)[C@H](c2cccc(NC(=O)OCC3c4ccccc4-c4ccccc43)c2)[C@H]1C(=O)N1C(=O)OC[C@H]1Cc1ccccc1`, for which the composite z-score is 0.0773.

`CC1CC/C=C\[C@H]2OC34C=CCN(C(C)(C)C)C(=O)[C@H]3N(CCCO)C(=O)[C@@H]4C2C(=O)O1` (some centres undefined): the composite z-score is -0.249.

Consider `COc1ccc([Si](C)(C)[C@H]2[C@H](CC(=O)N3Cc4ccccc4C[C@H]3CO)O[C@@]3(C(=O)N(c4ccccc4)c4ccccc43)[C@@H]2C)cc1`, for which the composite z-score came out at 0.0059.

In turn, `CCCNC(=O)[C@@]1(Sc2ccc(C)cc2)CC(=O)N(Cc2ccccc2Cl)[C@@H]1c1ccc(CO)cc1I` yielded a composite z-score of -0.267.

As for `N#Cc1ccc(-c2cccc(=O)o2)cc1`, the composite z-score is -0.0794.

Take `CCCCC(O)C1C=CC2C(=O)N(c3ccccc3)C(=O)C2N1Nc1ccccc1` (centres undefined): the composite z-score is -0.153.

In turn, `CC(C)=CCCC=C(C)C(O)C1C=CC2C(=O)N(c3ccccc3)C(=O)C2N1Nc1ccc(C#N)cc1` (centres undefined) gave a composite z-score of -0.0828.

`COCCOC(=O)N1C(=O)[C@@]2(c3cc(C#CC4(O)CCCCCC4)ccc31)[C@H](c1ccc(O)cc1)N1[C@H](c3ccccc3)[C@H](c3ccccc3)OC(=O)[C@H]1[C@@H]2C(=O)N1CCCCCCC1` had a composite z-score of 0.0896.

The compound `COCCOC(=O)N1C(=O)[C@@]2(c3cc(C#Cc4ccc(OC)cc4)ccc31)[C@H](c1ccc(OCCO)cc1)N1[C@H](c3ccccc3)[C@H](c3ccccc3)OC(=O)[C@H]1[C@@H]2C(=O)NC[C@H](O)c1ccccc1` yielded a composite z-score of 0.259.

As to `O=C(N1CCOCC1)[C@@]1(Cc2ccccc2)COC(c2ccc(OCCCO)cc2)=N1`, the composite z-score stood at 0.518.

Compound `COC(=O)c1cccc([C@H]2OC(=CC(=O)OC(C)C)C[C@@H](c3cccc(C(=O)OC)c3)O2)c1` came in with a composite z-score of 0.0297.

Take `CN1C(=O)[C@@H]2[C@@H](CC(COc3ccccc3)=C3[C@@H](CCc4ccccc4)OB(O)C[C@@H]32)C1=O`: the composite z-score is -0.15.

As to `C=C(COC)C(=O)CC[C@@H](OC(=O)c1ccccc1-c1ccccc1C(=O)O)c1ccc(OCCO)cc1`, the composite z-score was -0.139.

Consider `C=C(CCCC)C(=O)CC[C@H](OC(=O)c1ccccc1-c1ccccc1C(=O)O)c1ccc(OCCO)cc1`, for which the composite z-score was -0.0197.

In the case of `C[N+](C)(C)CCCC[C@@H]1NC(=O)[C@H]2C[C@@H](C(=O)NCCCCCNC(=O)CS)[C@@H](c3cccc(OCCO)c3)N2C1=O`, the composite z-score was -0.127.

In turn, `CC(C)NC(=O)[C@@]1(c2ccc([N+](=O)[O-])cc2)CC(=O)N(CC23CC4CC(CC(C4)C2)C3)[C@@H]1c1ccc(CO)cc1` gave a composite z-score of 0.837.

Take `CC(=O)OCC1C2CC[C@H]3C(OCc4ccc(F)cc4C(F)(F)F)OC[C@]4(C)[C@H]3C2=C(CN4C(=O)OC(C)(C)C)[C@H](C)C1COC(C)=O` (some centres undefined): the composite z-score was -0.0512.
